The text below walks through data of PubChem BioAssay (NCI).

Some test systems named below: SR leukemia; RPMI-8226 leukemia; OVCAR-8 ovarian; OVCAR-5 ovarian; OVCAR-4 ovarian; SK-OV-3 ovarian; IGROV1 ovarian; OVCAR-3 ovarian; HS 578T breast; NCI/ADR-RES ovarian; T-47D breast; BT-549 breast; MDA-MB-435 melanoma; SW-620 colon; MCF7 breast; HCT-116 colon; HCC-2998 colon; KM12 colon; MDA-MB-468 breast.
Common to all, as to experiment: NCI-60 one-dose screen, 48 h (100 = growth as untreated, 0 = no growth, -100 = all killed)
Settings in all cases: 10 µM unless noted

About 83,000 compounds went through this panel and 20% of them were active in at least one assay; those are over-represented in the sample as a whole.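 How to read the values: 0–100, growth inhibition (40 = 60% inhibited); 0, no net growth; -100 to 0, cell death (-40 = 40% of starting cells died; -100 = all dead).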 Values without a mark were called inactive. The source made the active and inactive calls. How the source made its calls: active means growth percent below 10; inactive means the rest.

With `CN(C)c1ccc(/C=C/c2n(Cc3ccc4ccccc4c3)c3ccccc3[n+]2Cc2ccc3ccccc3c2)cc1`, the growth in the assay with SR leukemia is -29.3% (active); in the assay with RPMI-8226 leukemia it was -36.7% (active); in the assay on OVCAR-8 ovarian it was -31.3% (active); in the assay with OVCAR-5 ovarian it was -97.6% (active); in the assay on OVCAR-4 ovarian, -79% (active); in the assay with SK-OV-3 ovarian, -80.3% (active). In addition, the growth in the assay on IGROV1 ovarian was -75.9% (active); in the assay with OVCAR-3 ovarian, -45.2% (active); in the assay with HS 578T breast it was -46.3% (active); with NCI/ADR-RES ovarian, -80.7% (active); in the assay with T-47D breast it was -55.3% (active); in the assay on BT-549 breast, -87.1% (active). Besides, the growth in the assay with MDA-MB-435 melanoma was -94.7% (active); in the assay with SW-620 colon, -65.4% (active); in the assay on MCF7 breast, -67.3% (active); in the assay on HCT-116 colon it was -62.7% (active); with HCC-2998 colon it was -89.1% (active); in the assay on KM12 colon, -29.9% (active). The growth with MDA-MB-468 breast is -82.2% (active).

For the compound `Nc1nnc(-c2cncc(Br)c2)c(-c2c[nH]c3ccc(Br)cc23)n1`, the growth with SR leukemia was 54.3%; with RPMI-8226 leukemia it was 38.4%; in the assay on OVCAR-8 ovarian, 60%; with OVCAR-5 ovarian, 83%; with OVCAR-4 ovarian, 42.9%; with SK-OV-3 ovarian it was 98.7%. The growth is 52.3% with IGROV1 ovarian; 69.9% in the assay on OVCAR-3 ovarian; 55.3% in the assay with HS 578T breast; 23.9% in the assay with NCI/ADR-RES ovarian; 26.1% in the assay on T-47D breast; 47.4% with BT-549 breast. The growth was -14.4% (active) in the assay on MDA-MB-435 melanoma; 28.1% in the assay with SW-620 colon; 50.4% in the assay with MCF7 breast; 22.9% in the assay on HCT-116 colon; 74.7% with HCC-2998 colon; 41.4% with KM12 colon. Further, in the assay on MDA-MB-468 breast, the growth is -4.92% (active).

As for `CCCCNc1ccc2c3c(cccc13)C(=O)N(NCC(O)COc1ccc3c(C)cc(=O)oc3c1)C2=O` (configuration not stated), the growth is 70.2% in the assay with SR leukemia; 69.3% in the assay on RPMI-8226 leukemia; 91.2% in the assay with OVCAR-8 ovarian; 106% in the assay with OVCAR-5 ovarian; 74.6% with OVCAR-4 ovarian; 99.4% with SK-OV-3 ovarian. The growth with IGROV1 ovarian is 78.9%; in the assay with OVCAR-3 ovarian it was 87.8%; in the assay on HS 578T breast it was 80.7%; with NCI/ADR-RES ovarian, 85.8%; in the assay with T-47D breast it was 80.8%; in the assay with BT-549 breast, 95.8%. Besides, the growth is 72.2% with MDA-MB-435 melanoma; 93.1% with SW-620 colon; 64.6% in the assay with MCF7 breast; 91.9% with HCT-116 colon; 104% in the assay with HCC-2998 colon; 85.7% in the assay with KM12 colon. In addition, the growth in the assay with MDA-MB-468 breast is 68.8%.

As for `Cc1ccc(C(=O)Nc2cc(-c3ccncc3)cc(C(F)(F)F)c2)cc1C#Cc1cnc2cccnn12`, the growth in the assay with SR leukemia was -11.9% (active); in the assay on RPMI-8226 leukemia, 20%; with OVCAR-8 ovarian, 50.4%; with OVCAR-5 ovarian, 53.5%; with OVCAR-4 ovarian, 63.5%; in the assay on SK-OV-3 ovarian, 127%. In addition, the growth with IGROV1 ovarian was 54.4%; in the assay on OVCAR-3 ovarian, 95.6%; in the assay on HS 578T breast, 23%; in the assay with NCI/ADR-RES ovarian, 50.2%; with T-47D breast, 81.6%; in the assay on BT-549 breast it was 86.8%. Moreover, the growth in the assay with MDA-MB-435 melanoma was 33.9%; with SW-620 colon, 30.7%; with MCF7 breast it was 45.9%; in the assay on HCT-116 colon, 23.4%; in the assay on HCC-2998 colon it was 63.5%; with KM12 colon it was 36.2%. Moreover, in the assay on MDA-MB-468 breast, the growth is 92.7%.

As for `COc1cc(/C=N/NC(=O)c2ccc(OCc3nc4ccc(Cl)cc4[nH]3)cc2)cc(OC)c1OC`, the growth is 33% with SR leukemia; 2.76% (active) with RPMI-8226 leukemia; 34.5% in the assay with OVCAR-8 ovarian; 76.3% in the assay with OVCAR-5 ovarian; 67.1% in the assay with OVCAR-4 ovarian; 97.7% with SK-OV-3 ovarian. Moreover, the growth in the assay with IGROV1 ovarian is 43.1%; in the assay with OVCAR-3 ovarian it was 55.7%; in the assay on HS 578T breast, 58.3%; with NCI/ADR-RES ovarian, 80.6%; with T-47D breast it was 7.17% (active); in the assay with BT-549 breast, 22.9%. Moreover, the growth is 37.7% in the assay on MDA-MB-435 melanoma; 40.8% in the assay with SW-620 colon; 18.3% in the assay on MCF7 breast; 22.8% in the assay with HCT-116 colon; 61.2% in the assay with HCC-2998 colon; 43.3% in the assay with KM12 colon. The growth in the assay on MDA-MB-468 breast was 43.4%.

In the case of `COc1c2c(c(Br)c3c1C(CCc1ccccc1)N(C)CC3)OCO2` (configuration not stated), the growth with SR leukemia was 31%; in the assay on RPMI-8226 leukemia it was 16.7%; in the assay with OVCAR-8 ovarian it was 48.4%; in the assay with OVCAR-5 ovarian it was 29.9%; in the assay with OVCAR-4 ovarian, 59.9%; with SK-OV-3 ovarian, 76.8%. The growth was 19.5% in the assay with IGROV1 ovarian; 55.5% in the assay on OVCAR-3 ovarian; 61.4% in the assay on HS 578T breast; 40% in the assay on NCI/ADR-RES ovarian; 33.6% in the assay with T-47D breast; 3.17% (active) in the assay with BT-549 breast. Moreover, the growth with MDA-MB-435 melanoma was 13.9%; in the assay with SW-620 colon, 11.9%; in the assay on MCF7 breast, 18.6%; in the assay with HCT-116 colon it was 11%; in the assay on HCC-2998 colon, 27.4%; in the assay on KM12 colon, 11.4%. The growth with MDA-MB-468 breast was 41.8%.

As for `Cc1ccc(C(C(=O)NC2CCCCC2)N(Cc2ccccc2Cl)C(=O)c2ccc(CN3CCOCC3)o2)o1` (configuration not stated), the growth is 103% in the assay on SR leukemia; 80.4% with RPMI-8226 leukemia; 104% in the assay on OVCAR-8 ovarian; 99.8% in the assay with OVCAR-5 ovarian; 96.8% in the assay on OVCAR-4 ovarian; 112% with SK-OV-3 ovarian. For the same compound, the growth with IGROV1 ovarian was 92.5%; with OVCAR-3 ovarian, 110%; in the assay on HS 578T breast it was 86%; with NCI/ADR-RES ovarian it was 87.5%; in the assay with T-47D breast it was 99.9%; with BT-549 breast, 152%. Further, the growth in the assay with MDA-MB-435 melanoma is 102%; in the assay on SW-620 colon, 105%; with MCF7 breast, 95.3%; with HCT-116 colon, 89.1%; with HCC-2998 colon, 94.7%; in the assay with KM12 colon it was 99.4%. Also, the growth in the assay on MDA-MB-468 breast was 84.7%.

For `CCCn1c(NC(=O)c2cccc(C(N)=O)c2)nc2cc(CN3CCCCC3)ccc21`, the growth was 41.5% with SR leukemia; 80.7% with RPMI-8226 leukemia; 117% in the assay with OVCAR-8 ovarian; 99% in the assay on OVCAR-5 ovarian; 90.2% in the assay with OVCAR-4 ovarian; 83.4% in the assay on SK-OV-3 ovarian. The growth was 88.5% in the assay on IGROV1 ovarian; 101% in the assay on OVCAR-3 ovarian; 119% in the assay on HS 578T breast; 114% with NCI/ADR-RES ovarian; 86.6% in the assay on T-47D breast; -10.8% (active) in the assay with BT-549 breast. The growth in the assay on MDA-MB-435 melanoma was 101%; in the assay with SW-620 colon, 113%; in the assay with MCF7 breast, 71.5%; in the assay on HCT-116 colon it was 5.91% (active); in the assay on HCC-2998 colon it was 116%; in the assay on KM12 colon it was 22.8%. The growth in the assay with MDA-MB-468 breast was 82.5%.
